Experimental data from the supplement of paper PMC12808144.
Unmarked numbers belong to inactive results.

system: Mel-DCC-11-R; test: cell viability relative to DMSO control (fraction of DMSO control); higher = less cytotoxic, active = 0.8 or less; conditions: 1 µM; 120 h; vemurafenib co-treatment 0 µM
Protocol: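 Same 315-drug TargetMol library at 1 µM in duplicate, 120 h, ATPlite luminescence normalised to DMSO controls, on the vemurafenib-resistant subline Mel-DCC-11-R cultured alone or with 8 µM vemurafenib co-treatment (Mel-DCC-11-R + V).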

| SMILES | cell viability |
| --- | --- |
| O=C(O)CCCc1ccc(N(CCCl)CCCl)cc1 [Chloroambucil] | 0.906 |
| Cl.Cn1c(CCCC(=O)O)nc2cc(N(CCCl)CCCl)ccc21 [Bendamustine hydrochloride] | 0.822 |
| C[C@]12CC[C@H]3[C@@H](CC[C@@]45O[C@@H]4C(O)=C(C#N)C[C@]35C)[C@@H]1CC[C@@H]2O [Trilostane] | 1.03 |

same assay, conditions: 1 µM; 120 h; vemurafenib co-treatment 8 µM

| SMILES | cell viability |
| --- | --- |
| O=C(O)CCCc1ccc(N(CCCl)CCCl)cc1 [Chloroambucil] | 1.11 |
| Cl.Cn1c(CCCC(=O)O)nc2cc(N(CCCl)CCCl)ccc21 [Bendamustine hydrochloride] | 1.04 |
| C[C@]12CC[C@H]3[C@@H](CC[C@@]45O[C@@H]4C(O)=C(C#N)C[C@]35C)[C@@H]1CC[C@@H]2O [Trilostane] | 1.05 |
